Test results published in PubChem BioAssay (EPA / NIEHS).
“And” between values parts separate entries of the source, which are not always exact repeats. Equal values may be shown once. A structure can be active in one record and inactive in another. The source made the active and inactive calls. Rule for the calls: active = hit-call score of the fitted dose curve at least 0.9, where 1 is the maximum; inactive = score below 0.9.

assay: ATG_AP_2_CIS: Attagene CIS-FACTORIAL HepG2 Assay for human Activator Protein 2 (AP-2) (AID 2282932); details: HepG2 AP-2 cis-reporter, Attagene transcription factor profiling; AC50: actives raise or lower the signal unless noted; outcome: actives raise or lower the signal unless noted
Procedure: ATG_CIS is a cell-based, multiplexed-readout assay that uses HepG2, a human liver cell line, with measurements taken at 24 hours after chemical dosing in a 24-well plate.ATG_AP_2_CIS is one of 52 assay component(s) measured or calculated from the ATG_CIS assay. It is designed to make measurements of mRNA induction, a form of inducible reporter, as detected with fluorescence intensity signals by Reverse transcription polymerase chain reaction (RT-PCR) and Capillary electrophoresis technology.Data from the assay component ATG_AP_2_CIS was analyzed into 1 assay endpoint. This assay endpoint, ATG_AP_2_CIS, was analyzed with bidirectional fitting relative to DMSO as the negative control and baseline of activity. Using a type of inducible reporter, measures of mRNA for gain or loss-of-signal activity can be used to understand the reporter gene at the transcription factor-level as they relate to the gene TFAP2A and TFAP2B and TFAP2D. Furthermore, this assay endpoint can be referred to as a primary readout, because this assay has produced multiple assay endpoints where this one serves a reporter gene function. To generalize the intended target to other relatable targets, this assay endpoint is annotated to the dna binding intended target family, where the subfamily is basic helix-turn-helix leucine zipper.
Human liver HepG2 cells are transiently transfected with multiple reporter transcription units (MRTUs) in 6-well plates using FuGene 6 reagent (Roche; 3 ml FuGene/1 mg DNA). The MRTU constructs are regulated by a cis-regulating element (promoter). […] A major difference between the CIS and TRANS system is that in CIS activities of endogenous TFs are measured, whereas the TRANS assay evaluates changes in activities of exogenous, chimeric NR-Gal4 proteins. […] At the end of 24 hour incubation, total RNA was isolated using TriZol reagent (Invitrogen). The isolated RNA is then reverse-transcribed using oligo(dT) primer and Mo-MLV reverse transcriptase (Invitrogen) with DNAse I (Ambion) treatment for 30 min. The one-tenth of the produced cDNA was amplified by PCR using Taq DNA polymerase (Invitrogen) and two reporter sequence-specific primers. The PCR products were fluorescently labeled by primer extension with 6-arboxyfluorescein (6-FAM) 5'-labeled reporter sequence-specific primer (2 min at 95 C, 20 s at 68 C and 10 min at 72 C) and these products were digested with 5U of HpaI (New England Biolabs) for 2h at 37 C. The fragments were purified using Qiaquick PCR columns (Qiagen), analyzed on an ABI 3130xL genetic analyzer (Applied Biosystems) with peak positions identified by using a set of X-rhodamine (ROX)-labeled MapMarker1000 molecular weight standards (BioVentures). The raw capillary electrophoresis data was processed using Attagraph software (Attagene).

Question: With CCCCCCCCC(C)=O as the molecule, how does the outcome read?
Answer: Its outcome is “inactive”.

Question: For CCc1ccccc1O, which outcome is on record?
Answer: Its outcome is “inactive”.

Question: For CC1=CC(=O)c2ccccc2C1=O, which outcome is on record?
Answer: The outcome was “inactive”.

Question: With CCCCC(CC)C(=O)OCCOCCOCCOCCOC(=O)C(CC)CCCC (stereo not given) as the molecule, how does the outcome read?
Answer: Its outcome is “inactive”.

Question: With COc1ccc(C#N)cc1 as the molecule, how does the outcome read?
Answer: Its outcome is “inactive”.

Question: For Clc1ccc(Nc2nnc(Cc3ccncc3)c3ccccc23)cc1, which outcome is on record?
Answer: The outcome was “inactive”.

Question: Which outcome does the source give for O=C(O)c1cccc(C(=O)O)n1 here?
Answer: The outcome was “inactive”.

Question: Which outcome does the source give for Oc1cc2ccccc2cc1O here?
Answer: Its outcome is “inactive”.

Question: For Nc1ccn([C@@H]2O[C@H](CO)[C@@H](O)C2O)c(=O)n1 (stereo not given in full), which outcome is on record?
Answer: Its outcome is “inactive”.

Question: For C[C@]12CC[C@@H]3c4ccc(O)cc4CC[C@H]3[C@@H]1C[C@@H](O)[C@@H]2O, which outcome is on record?
Answer: Its outcome is “inactive”.

Question: And the AC50?
Answer: The AC50 was 24.9 µM (active).

Question: With CCCCCCCCCCCCCCCCCC[N+](C)(C)Cc1ccccc1 as the molecule, how does the AC50 read?
Answer: Its AC50 is 88.1 µM (active).

Question: With CCCCC(CC)C(=O)O (stereo not given) as the molecule, how does the outcome read?
Answer: The outcome was “inactive”.

Question: For CCCCCC(C)OC(=O)COc1ccc(Cl)c2cccnc12 (stereo not given), which outcome is on record?
Answer: The outcome was “inactive”.

Question: With c1cc[nH]c1 as the molecule, how does the outcome read?
Answer: The outcome was “inactive”.

Question: Which outcome does the source give for CC(C)c1c(C(=O)Nc2ccccc2)c(-c2ccccc2)c(-c2ccc(F)cc2)n1CC[C@@H](O)C[C@@H](O)CC(=O)O here?
Answer: Its outcome is “inactive”.

Question: Which outcome does the source give for O=c1cc(-c2ccccc2)oc2ccc3ccccc3c12 here?
Answer: The outcome was “inactive”.

Question: With O=CC(F)(F)C(F)(F)C(F)(F)C(F)F as the molecule, how does the outcome read?
Answer: Its outcome is “inactive”.

Question: With CC(=O)Nc1ccc(S(N)(=O)=O)cc1 as the molecule, how does the outcome read?
Answer: Its outcome is “inactive”.

Question: For CCCCCCCCCCCCCCC, which outcome is on record?
Answer: Its outcome is “inactive”.

Question: Which outcome does the source give for CC(C)C=O here?
Answer: The outcome was “inactive”.

Question: With NC(C(F)(F)F)C(F)(F)F as the molecule, how does the outcome read?
Answer: The outcome was “inactive”.

Question: With CCCCCCCCC1CCC(=O)O1 (stereo not given) as the molecule, how does the outcome read?
Answer: The outcome was “inactive”.

Question: Which outcome does the source give for CCC(C)c1nccnc1OC (stereo not given) here?
Answer: The outcome was “inactive”.

Question: For Cc1cccc2c1ccc1ccccc12, which outcome is on record?
Answer: The outcome was “inactive”.

Question: For O=C(CC(=O)C(F)(F)C(F)(F)C(F)(F)F)c1cccs1, which outcome is on record?
Answer: The outcome was “inactive [setting not given]”.

Question: For Nc1cc(Cl)c(-c2cc(Cl)c(N)cc2Cl)cc1Cl, which outcome is on record?
Answer: Its outcome is “inactive”.

Question: For Cc1cc(C(C)(C)C)c(O)c(C(C)(C)C)c1, which outcome is on record?
Answer: Its outcome is “inactive”.

Question: Which outcome does the source give for NCCN here?
Answer: The outcome was “inactive”.

Question: For O=P(O)(O)CCC(F)(F)C(F)(F)C(F)(F)C(F)(F)C(F)(F)C(F)(F)C(F)(F)C(F)(F)F, which outcome is on record?
Answer: The outcome was “inactive”.

Question: With COC(=O)C(F)(F)C(F)(F)C(F)(F)F as the molecule, how does the outcome read?
Answer: Its outcome is “inactive”.

Question: Which outcome does the source give for Cc1ccc(C)c(S(=O)(=O)O)c1 here?
Answer: The outcome was “inactive”.

Question: With CC1CNCC(C)O1 (stereo not given) as the molecule, how does the outcome read?
Answer: The outcome was “inactive”.

Question: What does the source list for CCCCCCCCCCCC[N+](C)(C)Cc1ccccc1?
Answer: AC50: 15.7 µM (active); outcome: inactive

Question: What does the source list for O=C(NO)c1ccccc1?
Answer: AC50: 63.6 µM (active) and 59.8 µM (active); outcome: inactive

Question: What does the source list for NC(=NCCCCCCN=C(N)/N=C(\N)Nc1ccc(Cl)cc1)/N=C(\N)Nc1ccc(Cl)cc1?
Answer: AC50: 16.9 µM (active); outcome: inactive

Question: Which outcome does the source give for O=C(NCc1ncc(C(F)(F)F)cc1Cl)c1c(Cl)cccc1Cl here?
Answer: Its outcome is “inactive”.
